High-throughput results (PubChem)
Rows were chosen to be rich in hits. Some 2.3% of all compounds tested hit in one or more screens of this group.
MBD2 DNA inh – blocks human MBD2 binding to methylated DNA. TR-FRET, MBD2 binding to methylated oligonucleotide. inhibition, % at 4.4 µM. 370,000 compounds, 0.31% hits. AID 686964; in the data active = inhibition above about 13%
LEDGF integ inh – blocks HIV-1 LEDGF/p75-dependent DNA integration | 370,000 compounds, 0.64% hits | TR-FRET IN-LEDGF/p75 DNA integration, Eu/Cy5 | inhibition, % at 3.7 µM;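 active = inhibition above the screen-wide mean plus 3 SD, cut at about 13% in these data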;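 also: signal is the Cy5 over europium emission ratio at 671 and 618 nm; 0% = plate median of compound wells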
PLC-gamma1 inh – blocks human PLC-gamma1 enzyme activity; P19174; purified PLC-gamma1, fluorogenic substrate, fluorescence; inhibition, % at 12.2 µM; 370,000 compounds, 0.84% hits; AID 720700
UHRF1 MBD2 ctr – blocks human UHRF1 binding to methylated DNA. Q96T88. UHRF1 binding to methylated oligo, TR-FRET. inhibition, % at 4.4 µM. 370,000 compounds, 0.75% hits. AID 687016; in the data active = inhibition above about 21%;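 also: UHRF1 SRA domain binding a hemimethylated CpG hairpin DNA probe; 0% = median of test compound wells and 100% = reference inhibitor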
Target sequence (Q96T88 whole entry, looked up, the tested form may be a part): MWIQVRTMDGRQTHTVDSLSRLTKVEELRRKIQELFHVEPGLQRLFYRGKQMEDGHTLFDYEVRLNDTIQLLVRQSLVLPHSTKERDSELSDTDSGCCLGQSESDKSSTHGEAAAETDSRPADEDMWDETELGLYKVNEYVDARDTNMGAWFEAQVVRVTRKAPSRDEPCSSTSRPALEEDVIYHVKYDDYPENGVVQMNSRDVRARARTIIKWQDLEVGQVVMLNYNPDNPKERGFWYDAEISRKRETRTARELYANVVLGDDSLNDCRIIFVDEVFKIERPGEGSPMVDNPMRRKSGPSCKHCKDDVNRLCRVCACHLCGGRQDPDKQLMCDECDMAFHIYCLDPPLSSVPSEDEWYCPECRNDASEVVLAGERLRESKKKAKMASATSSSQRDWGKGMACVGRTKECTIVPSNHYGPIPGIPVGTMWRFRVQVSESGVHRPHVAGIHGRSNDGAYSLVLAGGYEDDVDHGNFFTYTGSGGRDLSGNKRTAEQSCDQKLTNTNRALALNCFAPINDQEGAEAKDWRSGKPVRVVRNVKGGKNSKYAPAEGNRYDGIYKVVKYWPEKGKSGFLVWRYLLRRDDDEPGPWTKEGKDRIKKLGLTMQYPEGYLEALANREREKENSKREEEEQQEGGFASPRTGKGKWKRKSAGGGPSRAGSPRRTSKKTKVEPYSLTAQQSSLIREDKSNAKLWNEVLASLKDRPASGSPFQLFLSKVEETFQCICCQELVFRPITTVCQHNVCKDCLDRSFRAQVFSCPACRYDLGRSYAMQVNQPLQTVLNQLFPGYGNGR
PLCb3 inh – inhibitors of human phospholipase C beta3 | AID 720704 | 370,000 compounds, 0.18% hits | Purified PLC-beta3, fluorogenic substrate, fluorescence | inhibition, % at 12.2 µM; in the data active = inhibition above about 11%;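 also: 0% = median of compound wells on plate and 100% = full blocker control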
PLCgamma1 ctr – inhibits human PLC-gamma1 in PLC-beta3 counter-screen; inhibition, % at 12.3 µM; shares compounds with PLC-gamma1 inh; 3,300 compounds, 3.1% hits; purified PLC-gamma1, fluorogenic substrate, fluorescence
PLCbeta3 conf – human PLC-beta3 inhibition, confirmation. shares compounds with PLC-gamma1 inh. purified PLC-beta3, fluorogenic substrate fluorescence. inhibition, % at 12.3 µM. 3,300 compounds, 1% hits. AID 743261; in the data active = inhibition above about 11%
IN multimer up – activates HIV-1 integrase multimerization in LEDGF counter-screen; TR-FRET HIV-1 integrase multimerization, biochemical; 2,000 compounds, 17% hits; shares compounds with LEDGF integ inh; activation, % at 7.7 µM; AID 1053131; in the data active = activation above about 8.9%
TRFRET interf – TR-FRET optical interference, LEDGF/p75 integration counter-screen; shares compounds with LEDGF integ inh; TR-FRET optical interference counterscreen, HIV-1 IN multimerization; inhibition, % at 7.7 µM; 2,000 tested, under 10 active; AID 1053135;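 active = inhibition above the mean over all tested compounds plus 3 SD, which no compound reached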;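 also: 0% = integrase with antibodies and DMSO and 100% = antibodies without integrase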
LEDGF integ conf – LEDGF/p75-dependent HIV-1 integration inhibition, confirmation. AID 1053136. TR-FRET LEDGF/p75-dependent HIV-1 integration, biochemical. inhibition, % at 3.7 µM. shares compounds with LEDGF integ inh. 2,000 compounds, 36% hits; in the data active = inhibition above about 14%
Active calls of the source: *; / = no result shown. Rule as the data show it, unless noted: active = inhibition above about 9.5%; inactive = the rest.

SMILES	MBD2 DNA inh	LEDGF integ inh	PLC-gamma1 inh	UHRF1 MBD2 ctr	PLCb3 inh	PLCgamma1 ctr	PLCbeta3 conf	others
NS(=O)(=O)c1ccc(N/N=C/c2ccc(O)c(O)c2O)c([N+](=O)[O-])c1	-6	72*	12*	8	2	5	3	IN multimer up=33*;TRFRET interf=-167;LEDGF integ conf=85*
COc1ccc(C(=O)Nc2ccc(S(=O)(=O)Nc3ncccn3)cc2)cc1OC	1	7	4	4	14*	-9	-5
COC(=O)c1cc(C(c2ccccc2O)C2CCC(C)(C)O2)n2ccccc12 (centres undefined)	8	-2	-31	0	-49	/	/
Cc1cnn(-c2cc(N/N=C/c3ccccc3F)ncn2)c1	-3	-2	12*	5	5	-7	-3
CCc1cc(C(=O)NNC(=O)CCl)sc1C	7	-4	11*	3	2	-3	-2
CC1(C)CC(NC(=O)c2ccncc2)CC(C)(C)N1O	-5	3	11*	1	1	-9	-5
COc1ccc(-n2c(SCC(=O)Nc3ccccc3-c3ccccc3)nnc2-c2ccccc2)cc1	4	0	5	1	-3	/	/
S=C(Nc1ccccc1Cl)N1CCN(c2ccccn2)CC1	-4	0	1	3	-7	/	/
Cc1ccc(Nc2nc(Oc3ccc(=O)[nH]n3)nc(N(C)C)n2)cc1	6	-6	10.0*	6	3	-8	-1
Cc1ccc(Cn2cc(CN3[C@@H](CC(C)C)COc4cccc(F)c4S3(=O)=O)nn2)cc1	4	1	1	-5	0	/	/
COc1ccc(C(=O)NC(=S)Nc2ccccc2N2CCOCC2)cc1Br	-8	1	1	-1	2	/	/
CCOC(=O)C1CCN(C(=O)COc2ccc(Br)cc2)CC1	2	-1	11*	5	7	-4	0
O=C(NCc1ccccc1F)C1CCCN1C(=O)NCc1ccccc1 (centres undefined)	0	1	4	7	13*	4	-1
Cc1ccccc1-c1nn[nH]n1	5	-2	0	2	1	/	/
COc1ccc(C2C(C(=O)Nc3ccc(Cl)c(Cl)c3)CCC(=O)N2c2ccc(OC)cc2)cc1 (centres undefined)	4	-2	0	-1	0	/	/
NS(=O)(=O)c1ccc(N/N=C/c2ccccn2)c([N+](=O)[O-])c1	-19	-2	5	-15	4	/	/
CCOC(=O)c1c(CC(C)C)csc1NC(=O)CCl	-2	-2	6	6	11*	-3	-6
O=C1CSc2ccccc2N1	1	0	11*	4	5	-1	-1
Cc1nccn1CCOc1ccccc1Cl	-8	6	10*	0	1	-6	-1
O=C(NCc1ccccc1Cl)C1CCCN1C(=O)NCc1ccccc1 (centres undefined)	-2	-5	-3	1	-5	/	/
Cc1nc2ccccc2n1Cc1ccc(Cl)cc1	7	1	0	3	-5	/	/
O=C(NCc1cccc(C(F)(F)F)c1)C1CC2Cn3c(nc4ccccc43)C2N1Cc1ccccc1 (centres undefined)	5	0	6	3	12*	-5	-1
COCCNS(=O)(=O)c1ccc(OCC(=O)OC)c(Cl)c1	1	1	-37	-2	7	/	/
Fc1ccccc1NC(=S)N1CCN(c2ccccn2)CC1	-3	-2	10*	6	8	-7	-1
O=C(NC1CCCCN(Cc2ccc(Cl)cc2)C1=O)c1ccc(-c2ccccc2)cc1 (centres undefined)	-3	2	1	1	1	/	/
SMILES	MBD2 DNA inh	LEDGF integ inh	PLC-gamma1 inh	UHRF1 MBD2 ctr	PLCb3 inh	PLCgamma1 ctr	PLCbeta3 conf	others
Cn1c(CNC(=O)CNS(=O)(=O)c2ccccc2)cc(=O)n(C)c1=O	2	-3	1	0	-3	/	/
COc1cc(-n2nnnc2SCC(=O)N2CCN(c3ccc(F)cc3)CC2)c(OC)cc1Cl	3	0	0	2	3	/	/
Cc1ccc(-n2ncc(C(=O)Nc3ccc(Cl)cc3)c2C2CCNCC2)cc1C	-3	1	9.6*	3	4	-4	-1
CCCNC(=O)COC(=O)CCC(=O)c1ccc(F)cc1	0	-2	9.8*	7	7	-2	-7
Nc1ccc(N2CCCCC2)c2nonc12	13	56*	34*	12	-9	-8	-10	IN multimer up=1;TRFRET interf=-5;LEDGF integ conf=67*
CC1(C)CN(c2ccc(N3CC(C)(C)C3=O)cc2)C1=O	3	-4	4	2	-4	/	/
CC(=O)c1cccc(NC(=O)c2onc(C)c2Cl)c1	-3	0	3	0	4	/	/
Fc1ccc(-c2n[nH]c(=S)n2N=Cc2ccc(-c3ccccc3)cc2)cc1	-1	-4	-2	4	-2	/	/
CCc1nc2nc(C)c(NS(=O)(=O)c3ccc(F)cc3)c(=O)n2[nH]1	4	2	11*	6	8	-2	1
Cc1noc(C(=O)Nc2cccnc2)c1Cl	-7	1	12*	-1	4	-6	-4
O=C(CSc1nnc(-c2ccncc2)n1-c1ccccc1)Nc1cccc2ccccc12	-5	1	1	0	4	/	/
O=C(Nc1ccccc1)c1ccc(S(=O)(=O)NCc2cccnc2)cc1	4	2	10*	0	-93	-1	2
O=C(O)c1cccc(-n2cccc2/C=N/O)c1	4	9	4	16	2	/	/
Cc1ccc(C)c(NC(=O)C(Sc2nc3ccc(C)cc3[nH]2)c2ccccc2)c1 (centres undefined)	0	-1	-1	-2	4	/	/
CCc1nnc(NC(=O)CCC(=O)N2CCN(CCOc3ccc(C)cc3)CC2)s1	-1	-2	6	4	14*	-6	-4
COc1cc(/C=N\Nc2nncn2N)ccc1OC(C)=O	2	58*	14*	8	1	0	-4	IN multimer up=0;TRFRET interf=1;LEDGF integ conf=2
O=C(NCc1ccc(OC(F)(F)F)cc1)C1CC2Cn3c(nc4ccccc43)C2N1Cc1ccccc1 (centres undefined)	1	3	-1	1	0	/	/
